Assay results from PubChem BioAssay AID651871 (Sanford-Burnham Center for Chemical Genomics, 2012).
Several values for one entry are separate records, joined by “and”; a condition that tells them apart may be missing. Equal entries are not always repeated.

The molecules below were run on H9c2 (assay: cardiomyocyte survival under oxidative or metabolic stress – cell-based, panel, H9c2 and HL-1, ATP luminescence, set 2, SAR follow-up (AID 651871;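 further: cells exposed to stressor for 2 h before ATP readout; reference of the scale not given here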)). Settings: H9c2/HL-1 cardiomyocytes, 2-deoxyglucose stress, with 2-deoxyglucose; run 9, at 79 µM (top of the series).
`CCOC(=O)c1cccc(NC(=O)CNC(=O)c2cc(-c3cc(OC)c(OC)c(OC)c3)nc3ccccc23)c1` was tested, and the activity (protection/inhibition) was 90.9%.
Work on `COc1ccc2nc(-c3cc(OC)c(OC)c(OC)c3)cc(C(=O)NCC(=O)Nc3ccc(C(C)=O)cc3)c2c1` yielded an activity (protection/inhibition) of 84.5%.
`COc1ccc2c(c1OC)C(=O)N1c3ccccc3C(=O)N(Cc3cccc(Cl)c3Cl)C21` (stereo not drawn) was tested, and the activity (protection/inhibition) was 81.1% and 78.3% and -1.59%.
